Assay results reported in PMC4336329 (PLoS ONE, 2015).
Out of some 310,000 compounds screened, about 14,000 (4.5%) showed an effect of 50% or more. The effect is printed as a negative number. Shown is part of a subset that was picked to be rich in strong results.

target: human ether-à-go-go-related gene (hERG) potassium channel (human, UniProt Q12809); assay: primary screen, population patch clamp on CHO cells stably expressing hERG; higher = less effect of the substance
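Also: peak tail current of the secondary pulse compared with the same well before compound.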

Sequence of human ether-à-go-go-related gene (hERG) potassium channel (Q12809 whole entry, looked up): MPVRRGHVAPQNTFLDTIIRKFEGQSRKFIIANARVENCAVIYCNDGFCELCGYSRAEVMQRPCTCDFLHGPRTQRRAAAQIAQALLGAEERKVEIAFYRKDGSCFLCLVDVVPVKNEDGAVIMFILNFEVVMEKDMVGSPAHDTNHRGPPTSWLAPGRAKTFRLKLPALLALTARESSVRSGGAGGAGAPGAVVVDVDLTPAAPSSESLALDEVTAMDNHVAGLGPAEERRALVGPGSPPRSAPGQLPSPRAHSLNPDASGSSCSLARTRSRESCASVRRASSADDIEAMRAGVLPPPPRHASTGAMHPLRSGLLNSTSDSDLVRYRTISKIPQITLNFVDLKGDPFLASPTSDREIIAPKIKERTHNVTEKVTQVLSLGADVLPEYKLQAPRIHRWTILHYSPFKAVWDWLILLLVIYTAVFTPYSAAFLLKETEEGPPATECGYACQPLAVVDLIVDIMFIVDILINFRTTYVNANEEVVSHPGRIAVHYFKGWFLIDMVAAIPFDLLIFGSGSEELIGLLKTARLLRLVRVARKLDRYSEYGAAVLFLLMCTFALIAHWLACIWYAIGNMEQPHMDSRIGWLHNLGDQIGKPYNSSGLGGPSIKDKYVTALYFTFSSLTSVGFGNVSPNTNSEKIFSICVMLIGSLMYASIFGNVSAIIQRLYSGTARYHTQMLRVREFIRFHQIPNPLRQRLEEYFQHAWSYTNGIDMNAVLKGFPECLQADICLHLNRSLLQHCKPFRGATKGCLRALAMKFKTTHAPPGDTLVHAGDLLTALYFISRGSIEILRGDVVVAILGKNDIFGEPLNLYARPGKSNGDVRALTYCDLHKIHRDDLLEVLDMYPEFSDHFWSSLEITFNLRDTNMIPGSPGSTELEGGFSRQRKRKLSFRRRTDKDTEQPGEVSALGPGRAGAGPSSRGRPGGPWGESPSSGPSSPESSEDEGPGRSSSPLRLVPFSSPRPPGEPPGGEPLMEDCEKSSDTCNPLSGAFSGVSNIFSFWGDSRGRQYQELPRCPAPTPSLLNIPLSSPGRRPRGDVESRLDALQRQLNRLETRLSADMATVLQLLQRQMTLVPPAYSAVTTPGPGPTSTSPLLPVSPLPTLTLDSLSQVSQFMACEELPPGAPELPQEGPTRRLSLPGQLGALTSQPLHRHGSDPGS

Row | SMILES | hERG current change (%, negative = inhibition) at 10uM [%]
1 | O=c1/c(=C/c2ccco2)sc2nc(-c3ccccc3Br)nn12 | 12.7
2 | Cc1cc(N2CCN(C)CC2)nc2ccc(NC(=S)NCCCN3CCc4ccccc4C3)cc12 | -26.5
3 | CN(N)N=Nc1nc2c([nH]1)c(=O)n(C)c(=O)n2C | 0.0258
4 | COc1ccc(OC)c(/C=N/NC(=O)c2ccc[n+](CC(=O)c3ccccc3)c2)c1 | 15.3
5 | Cc1cccc(-c2cc3nc(C)c(C)c(NCCCn4ccnc4)n3n2)c1 | -68.9
6 | CCS(=O)(=O)n1nc(-c2ccccc2)nc1NCc1ccco1 | -29.9
7 | CC(C)c1csc(CN2CCN(CCc3ccccc3)C(CCO)C2)n1 (stereo not drawn) | -76
8 | CCc1cc(=O)oc2cc(C)cc(OCC(=O)NCc3ccncc3)c12 | -54.8
9 | S=C(NC1CCCC1)N1CCN(c2ccc(Cl)cc2)CC1 | -13.6
10 | Cc1ccc(-c2ccc(CCC(=O)O)n2Cc2ccco2)cc1 | 12.2
11 | CC(C)[C@@H]1CC[C@@H](C)C[C@H]1OC(=O)C[n+]1cc(-c2ccc(Cl)cc2)n2c1CCCCC2.[Cl-] | -60.1
12 | CCc1cccc(CC)c1NC(=O)C1CCN(C(=O)c2ccco2)CC1 | 2.93
13 | O=C1CCCN1CCCNC(=S)Nc1ccc(Br)cc1Cl | -2.97
14 | COc1ccc(CCN(C)CC(O)COc2ccc(C(C)=O)cc2OC)cc1OC (stereo not drawn) | -21.6
15 | CCOc1ccc(S(=O)(=O)NCCc2cn3ccccc3n2)cc1 | -11
16 | CC(C)n1ncc2c(C(=O)N3CCN(c4ccccc4)CC3)cc(-c3ccccc3)nc21 | 17.2
17 | Cc1ccc(Cl)c(NC(=S)N(CCCN2CCOCC2)Cc2ccco2)c1 | -35.3
18 | CN1C(=O)C(=Cc2ccc(N3CCCCCC3)cc2)C(=O)N(C)C1=O | 13.1
19 | O=[N+]([O-])c1ccc(C[n+]2cccc3c4ccccc4ccc32)cc1.[Br-] | -40.5
20 | CCN(CC)CC(=O)N1c2ccccc2Sc2ccccc21 | 1.42
21 | CCOC(=O)c1c(C)n(C)c2c1cc(OC(C)=O)c1ccccc12 | 19.7
22 | CCN(C(=O)COC(=O)/C=C/c1ccco1)c1c(N)n(Cc2ccccc2)c(=O)[nH]c1=O | -1.01
23 | Cc1nc2c(o1)CCc1ccccc1C2N1CCN(C)CC1.O=C(O)/C=C/C(=O)O (stereo not drawn) | -5.58
24 | CCSc1nc2c(c(=O)n(C)c(=O)n2C)n1Cc1ccc(Cl)cc1 | -17.5

Row | SMILES | hERG current change (%, negative = inhibition) at 10uM [%]
25 | COc1ccc(C)cc1NC(=O)c1sc2ncn(CC(=O)N3CCCCC3)c(=O)c2c1C | 9.03
26 | N#Cc1c(N)sc(=S)c2c1CCN(Cc1ccccc1)C2 | -5.46
27 | CCc1sc(C(=O)Nc2cc(S(=O)(=O)N3CCOCC3)ccc2OC)cc1C | 7.24
28 | CCNCc1cc(Cl)c(OCc2ccccc2)c(OCC)c1.Cl | -8.51
29 | CCOCc1cc(CN2CCCC(CNC(=O)c3ccco3)C2)ccc1OC (stereo not drawn) | -48.3
30 | Cc1ccc(S(=O)(=O)N2CCN(CC(=O)N/N=C\c3ccncc3)CC2)cc1 | -66.8
31 | COCC(C)N=C1NN=C(c2cccs2)C(CC(=O)O)S1 (stereo not drawn) | 20
32 | CCC1(C)Cc2c(sc3nnn(CC(=O)Nc4ccccc4)c(=O)c23)CO1 (stereo not drawn) | -27.3
33 | COc1cccc(CC2(CO)CCN(Cc3ccc(NC(C)=O)cc3)CC2)c1 | -50.7
34 | COC(=O)c1cc2oc(C)cc2n1CC(=O)N(C)c1ccccc1 | 5.36
35 | COC(=O)C1=C(c2ccc(S(C)(=O)=O)cc2)C[C@@H]2CC[C@H]1N2C(=O)NCc1cccc2ccccc12 | -61.6
36 | CCn1c(SCC(=O)NCC2CCCO2)nnc1-c1ccccc1OC (stereo not drawn) | 10.9
37 | CC(=O)NCCn1c(SCC(=O)Nc2ccc(C)cc2)nc2ccccc2c1=O | 5.81
38 | CCN(CC)c1ccc(NC(=O)CN2CCN(c3ccccn3)CC2)cc1 | -2.86
39 | CCOCCCN(C(=O)c1snc(C(N)=O)c1N)C(C(=O)NCCC(C)C)c1ccc(Cl)cc1 (stereo not drawn) | -68.1
40 | Cc1cccn2c(=O)c(/C=C(\C#N)S(=O)(=O)c3ccccc3)c(N3CCN(C)CC3)nc12 | -45.5
41 | COCCCN(C(=S)Nc1cc(Cl)cc(Cl)c1)C(C)c1ccncc1 (stereo not drawn) | -70.6
42 | CC(=O)N/C(=N/c1nc(C)cc(C)n1)Nc1ccc(NC(C)=O)cc1 | 9.5
43 | CCOC(=O)N1CCN(/C=C(\C#N)c2nc3ccccc3s2)CC1 | -58.5
44 | N#CCc1ccc(NC(=O)c2ccc(S(=O)(=O)N3CCOCC3)cc2)cc1 | 1.97
45 | COc1cccc(CC2(CO)CCCN(Cc3sc(N4CCCC4)nc3Cl)C2)c1 (stereo not drawn) | -27.2
46 | COc1ccc(N(CC(=O)O)S(=O)(=O)c2ccc(OC)c(OC)c2)cc1 | -29.6
47 | CCOC(=O)c1c(C)nn(-c2ccc(NC(=O)c3cccs3)cc2)c1C | 16.8
48 | NC(=O)c1ccccc1NC(=O)CSc1cn[nH]n1 | 13.2

Row | SMILES | hERG current change (%, negative = inhibition) at 10uM [%]
49 | COc1ccc2c(C)c(CCC(=O)NCCCN3CCCC3=O)c(=O)oc2c1C | 1.56
50 | CCOC(=O)Cn1c2c(c(=N)c3c1CCC3)CCC2.Cl | 8.34
51 | O=C(OCC(O)CN1CCCCC1)C12CC3CC(CC(C3)C1)C2 (stereo not drawn) | -16.3
52 | COc1ccccc1/C=C/CN1CCN(Cc2ccc(F)cc2)C(CCO)C1 (stereo not drawn) | -51
53 | O=C(N/N=C/c1cccnc1)c1ccc2c(c1)OCCO2 | 8.1
54 | CCN(CC)S(=O)(=O)c1ccc(Cl)c(C(=O)NCc2ccccc2Cl)c1 | -24.7
55 | O=C(CCCn1c(SCc2ccccc2F)nc2ccccc2c1=O)NCC1CCCO1 (stereo not drawn) | -14
56 | Cc1nn(C(C)(C)C)c(C)c1/C=N/OC(=O)Nc1ccc(Cl)c(Cl)c1 | 1.85
57 | COc1ccc(C(=O)Nc2cc(C)nn2-c2nc3ccccc3[nH]2)c(OC)c1 | -5.95
58 | Cc1nn(C)c(C)c1S(=O)(=O)N(CC(=O)NCc1cccs1)c1ccc(C(C)C)cc1 | 9.79
59 | CN(N=Nc1ccc([N+](=O)[O-])cc1)c1ccccc1 | 15
60 | OC(C#Cc1ccccn1)c1cccs1 (stereo not drawn) | 3.9
61 | Cc1c(Cc2ccccc2)c(=O)oc2cc(OCC(=O)NCC(O)c3ccccc3)ccc12 (stereo not drawn) | 28.7
62 | CC(=O)Nc1ccc([N+](=O)[O-])cn1 | 24.4
63 | COCCN(CC1CCCN(C2Cc3ccccc3C2)C1)C(=O)c1ccc(C(C)=O)cc1 (stereo not drawn) | -78.6
64 | Cc1ccc(C(=O)N/C(=C/C=C\c2ccccc2)C(=O)NCc2ccco2)cc1 | -27.7
65 | FC(F)(F)c1cccc(-c2nc3nc(Cl)c(Cl)nc3[nH]2)c1 | 30.4
66 | C/C(=N/NC(N)=S)c1ccccc1[N+](=O)[O-] | 7.13
67 | CNCC(=O)Nc1ccc(OC(F)(F)F)cc1.Cl | -3.92
68 | O=C(/C=C/c1ccc(Cl)cc1)NCCCn1ccnc1 | -55.8
69 | Cc1oc(-c2ccc(Cl)cc2)nc1CN1CCCC(C(=O)NCCCN2CCCC2=O)C1 (stereo not drawn) | -30.8
70 | Cc1ccc(S(=O)(=O)Nc2ccc3c(c2)nc(CCN2CCOCC2)n3C)cc1 | -17.2
71 | COc1ccc(CC(=O)N2CCc3ccccc3C2)cc1 | 3.67
72 | O=C(C1CCCC1)N1CCN=C1SCc1cccc([N+](=O)[O-])c1 | -19.3

Row | SMILES | hERG current change (%, negative = inhibition) at 10uM [%]
73 | O=C(NC1=NCCS1)c1cc(Cl)ccc1Cl | -24
74 | COC(=O)c1ccc(OCC(O)CN2CCC(C)CC2)cc1 (stereo not drawn) | -15.3
75 | O=C(N/C(=C/c1ccc2c(c1)OCO2)C(=O)N1CCOCC1)c1cccs1 | 9.12
76 | CCc1nnc(NC(=O)CCS(=O)(=O)c2ccccc2)s1 | 23.8
77 | CCn1c(SCC(=O)N/N=C/C(C)=C\c2ccco2)nnc1-c1ccccc1 | -39
78 | CCOC(=O)C1CCCN(S(=O)(=O)c2cccc3cccnc23)C1 (stereo not drawn) | -14.9
79 | C=CCn1c(SCC(=O)Nc2cc(C)on2)nc2sc(CC)cc2c1=O | 1.3
80 | COc1ccc(CCNC(=O)CCN2C(=O)[C@@H]3Cc4ccccc4CN3C2=O)cc1 | -28.3
81 | O=C(NCc1ccccc1)C1c2ccccc2Oc2ccccc21 | 7.83
82 | CNC1=CC(=O)CC(c2ccccc2)C1 (stereo not drawn) | -1.58
83 | CCCCCCN1C=CC=C/C1=C\C=C(C#N)C#N | -71.1
84 | O=C(CSc1ccc(Br)cc1)N1CCN(C(=O)c2ccco2)CC1 | -62.4
85 | O=C(CSc1nc2ccccc2c(=O)n1Cc1ccccc1)NCc1ccco1 | -39.6
86 | O=S(=O)(Nc1nc2ccccc2nc1N1CCc2ccccc2C1)c1ccc(Cl)cc1 | 7.74
87 | COc1cnc(-c2ccccn2)nc1Oc1ccccc1 | -72.8
88 | Cc1ccc(N(CC(=O)N/N=C/c2cccnc2)S(=O)(=O)c2ccccc2)cc1 | -52
89 | CCCN(CC(=O)Nc1ccccc1C)C(=O)CCl | -0.969
90 | COc1ccc(CCNC(=O)COC(=O)Cc2ccc(OC)cc2)cc1 | 9.48
91 | Fc1ccc(CSc2ccc3nnc(-c4cccnc4)n3n2)cc1 | -71.5
92 | O=C(c1ccc2nc3ccccc3c(=O)n2c1)N1CCN(Cc2ccc3c(c2)OCO3)CC1 | -60.9
93 | Cc1cc(NC(=O)COC(=O)C2CCCN2C(=O)c2cccs2)no1 (stereo not drawn) | -4.36
